Bioassay records deposited in PubChem BioAssay by National Center for Advancing Translational Sciences (NCATS).
SMN2 splice enh: enhancers of SMN2 splice variant expression; HEK293 SMN2-luciferase splicing reporter, luminescence, 30-36 h; Potency, µM (doses to about 46.1 µM), most hits filed as activators; 210,000 tested, 2.8% active; further: nearly all actives have a fitted effect of over 55% in size
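HEK293 cells carry an SMN2 […]–luciferase reporter in which exon 7 inclusion puts luciferase in frame. Cells were plated 10-12 h before compound addition, then incubated 30-36 h at 37C. ONE-Glo luminescence was read; sodium butyrate at 4.5 mM final served as control.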
FLuc counter: firefly luciferase modulation, counter-screen for miR-21 project. purified FLuc, Km substrates, luminescence inhibition. Potency, µM (titrated, usually from 57.5 µM), hits mostly inhibitors. 360,000 tested, 6.9% active; further: nearly all actives have a fitted effect of over 55% in size
Target sequence (P08659 whole entry, looked up): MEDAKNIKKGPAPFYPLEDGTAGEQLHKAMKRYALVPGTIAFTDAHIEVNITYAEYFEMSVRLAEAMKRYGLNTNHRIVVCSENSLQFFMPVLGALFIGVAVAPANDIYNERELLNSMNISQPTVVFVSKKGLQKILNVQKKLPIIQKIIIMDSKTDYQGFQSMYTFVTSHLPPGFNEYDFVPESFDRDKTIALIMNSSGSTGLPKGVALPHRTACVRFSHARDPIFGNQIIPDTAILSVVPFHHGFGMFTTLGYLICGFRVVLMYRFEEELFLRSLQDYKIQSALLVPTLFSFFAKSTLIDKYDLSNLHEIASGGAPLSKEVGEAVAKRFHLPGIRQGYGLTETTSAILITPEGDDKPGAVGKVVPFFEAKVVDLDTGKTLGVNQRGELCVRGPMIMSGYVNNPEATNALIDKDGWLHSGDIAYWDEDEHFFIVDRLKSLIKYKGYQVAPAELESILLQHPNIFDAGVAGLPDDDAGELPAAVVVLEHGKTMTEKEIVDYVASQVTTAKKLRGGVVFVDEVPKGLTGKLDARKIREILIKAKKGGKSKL
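Purified P. pyralis luciferase (10nM final) with 10uM D-luciferin and 10uM ATP (Km levels) in 50mM Tris acetate pH 7.5, 10mM Mg acetate, 0.01% Tween-20, 0.05% BSA; qHTS 6-point titration, ~60 µM downward; luminescence read.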
ELG1 repair inh: blocks ELG1-dependent DNA repair in HEK293T cells; HEK293T ELG1-luciferase reporter, luminescence, 16 h; DNA damage induced by 5-fluorouridine; Potency, µM (doses to about 46.1 µM), actives largely listed as inhibitors; AID 504467; 330,000 tested, 2.3% active; further: nearly all actives have a fitted effect of over 55% in size
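DMSO vehicle served as the neutral condition. Each well held 2,000 cells given 5-fluorouridine plus compound; after 16 hr at 37 °C/5% CO2, ONE-Glo was added and luciferase measured 30 min later.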
ELG1 genotox: genotoxicity induction in ELG1-luciferase HEK293T cells | HEK293T ELG1-luciferase reporter, luminescence, 16 h | Potency, µM (highest dose often 46 µM), most hits filed as activators | 330,000 tested, 1.3% active | AID 504466; further: nearly all actives have a fitted effect of over 60% in size
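Cells (2,000/well) expressing the ELG1-luciferase fusion are dosed by pin tool and kept 16 hr at 37 °C, 5% CO2. Signal comes from ONE-Glo luciferase reagent after 30 min at room temperature.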
Rab9 prom act: activators of Rab9 promoter; Huh7 Rab9 promoter-luciferase reporter, luminescence, 24 h; 320,000 tested, 2.8% active; Potency, µM (titrated, usually from 9.22 µM), usual class: activators; further: nearly all actives have a fitted effect of over 60% in size
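Huh7 cells stably carrying a Rab9 promoter-luciferase reporter, 1500 cells per well in OP-MEM I with 10% FBS, treated with compound 24 hours at 37C. Luciferase activity read by luminescence after 10 minutes with Amplite reagent.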
NPC1 promoter act: activates the NPC1 promoter; AID 485313; 320,000 tested, 2.4% active; Potency, µM (highest dose often 9.22 µM), usual class: activators; Huh7 NPC1 promoter luciferase reporter, 24 h; further: nearly all actives have a fitted effect of over 60% in size
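Luciferase expression driven by the NPC1 promoter was measured in stably transfected Huh7 cells after a 24 h compound incubation, using a luciferase reagent and a luminescence read.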
Numbers stand for hits; 0 = inactive; ? = inconclusive; - = not tested or not shown. Rows were chosen to be rich in hits. Some 9.2% of all compounds tested hit in one or more screens of this group. The call rests on the fitted dose curve; in most records, active means well fitted curve in the direction sought with a large enough effect; inconclusive means small, poorly fitted or top-dose-only effect, or another doubt; inactive means no such curve, though single readings can be large; an effect the other way counts as inactive or inconclusive.

SMILES	SMN2 splice enh	FLuc counter	ELG1 repair inh	ELG1 genotox	Rab9 prom act	NPC1 promoter act
Cc1ccc(OCC(=O)N/N=C\c2cn(Cc3ccccc3)c3ccccc23)cc1C	0	0	0	0	0	0
CCCCOc1cccc(OCC(=O)Nc2nc3ccccc3[nH]2)c1	0	0	0	0	0	0
N/C(=N\OC(=O)CCCOc1ccccc1)c1cccc(Br)c1	0	?	0	0	0	0
O=C(Cn1c(=O)c2sccc2n(CC(=O)Nc2ccc(Cl)cc2Cl)c1=O)NCCc1ccccc1	0	0	-	-	-	-
O=C(Nc1nc(-c2ccc3ccccc3c2)cs1)c1ccc(N2C(=O)CCC2=O)cc1	0	0	0	0	0	0
Nc1ccc(N=Nc2ccccc2)c2cccnc12	-	21µM	?	0	0	0
Cc1ccc(-c2cn3c(n2)sc2cc(C(=O)NCCC4=CCCCC4)ccc23)c(C)c1	-	0	-	-	-	-
COc1ccc(-n2cc(CNC3CCC(O)CC3)c(-c3cccc(F)c3)n2)cc1 (stereo not drawn)	-	0	0	0	0	0
O=C(CCCC(=O)Nc1cccc(Br)c1)N/N=C/c1cc([N+](=O)[O-])ccc1O	-	0	15µM	0	0	0
COCc1cc(C)nc2sc(C(=O)Nc3ccccc3OC)c(N)c12	-	17µM	?	0	0	0
Cc1ccccc1Nc1nc(-c2sc(NC(=O)c3ccccc3)nc2C)cs1	0	8.5µM	?	0	0	0
O=C(O)Cc1csc(-c2cccc(F)c2)n1	0	?	0	0	0	0
CSc1ccccc1NC(=O)Nc1ccc(Cl)cc1	0	11µM	?	?	?	?
O=C(Cc1ccccc1)Nc1ccc(NC(=O)c2ccccc2)nc1	-	?	?	?	2.2µM	2.8µM
CC(=O)c1sc(N/N=C\c2cccc(Br)c2)nc1C	?	11µM	?	0	0	0
COc1ccc(/C=C/C(=O)OCC(=O)Nc2cc3oc4ccccc4c3cc2OC)cc1	0	0	0	0	0	0
CN(CC(=O)Nc1c(Cl)cccc1Cl)C(=O)Cc1ccc(S(=O)(=O)N2CCOCC2)s1	-	0	0	0	0	0
CC(C)[C@H](NC(=O)NCCc1ccccc1)C(=O)O	0	0	?	0	0	0
Cc1ccc(/C=N/NC(=O)c2ccoc2C)o1	?	?	?	0	?	0
Cc1cc(N/N=C/c2ccccc2[N+](=O)[O-])nc(-n2nc(C)cc2C)n1	-	?	13µM	0	0	0
CCSc1nsc(NC(=O)Nc2cccc(OC)c2)n1	-	21.3µM	0	0	0	0
Cc1cc(CNC(=O)c2cccnc2Cl)c2ccccc2n1	0	0	5.2µM	0	0	0
Cc1ccc(CNCC(=O)Nc2ccc(C)cc2Br)cc1	0	?	?	0	0	0
CCc1nnc(NC(=O)C23CC4CC(CC(C4)C2)C3)s1	-	11µM	?	?	?	?
N#Cc1ccc(OCC(O)CN2CCN(c3ncc(C(F)(F)F)cc3Cl)CC2)cc1 (stereo not drawn)	-	0	5.8µM	0	0	0
SMILES	SMN2 splice enh	FLuc counter	ELG1 repair inh	ELG1 genotox	Rab9 prom act	NPC1 promoter act
Cc1nc2cc(NC(=O)Nc3cccc([N+](=O)[O-])c3)ccc2n1C	-	1.9µM	?	?	0.71µM	0.35µM
COc1ccccc1N1CCN(C2CCCN(C(=O)c3ccoc3C)C2)CC1 (stereo not drawn)	-	0	0	0	0	0
Cc1ccc(NC(=S)/N=C(\N)Nc2nc(C)c3ccccc3n2)cc1C	0	11µM	?	0	0	0
COc1cc(/C=N/NC(=O)c2[nH]nc3c2CCc2ccccc2-3)ccc1O	0	27µM	?	0	0	0
Cc1ccc(NS(=O)(=O)c2cc3c4c(cccc4c2)C(=O)NC3=O)cc1C	-	0	16µM	0	0	0
CCOC(=O)Cn1c(=O)c2c(nc3n2CCN3c2ccc(CC)cc2)n(C)c1=O	-	13µM	-	-	-	-
Cc1c(C(=O)Nc2c3c(nn2C(C)(C)C)CS(=O)(=O)C3)cccc1[N+](=O)[O-]	-	0	0	0	0	0
Cc1ccc(NC(=O)C(=O)NCC2CCCO2)cc1 (stereo not drawn)	14µM	?	?	?	4µM	?
O=C(CSc1nccn1-c1ccc(Cl)cc1)Nc1nc2ccccc2s1	-	0	-	-	-	-
Cn1c(NCc2ccccc2O)nc2ccccc21	?	21.3µM	?	?	2.82µM	3.98µM
